Compounds with a hit are over-represented: about 8% of the library has one in this group of screens.
ELG1 DNA repair: ELG1-dependent DNA repair inhibition; HEK293T ELG1-luciferase reporter, luminescence, 16 h; DNA damage induced by 5-fluorouridine; Potency, µM (titrated, usually from 46.1 µM), for the others: at the top dose activity change, negative = inhibition, actives largely listed as inhibitors; 330,000 tested, 2.3% active; AID 504467; also: potency is read from the fitted curve at half-maximal effect; nearly all actives have a fitted effect of over 55% in size
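Cells (2,000 per well) received 5-fluorouridine plus test compound or DMSO and were incubated 16 hr at 37 °C, 5% CO2. Luciferase activity was read by luminescence 30 min after ONE-Glo addition; signal suppression marked inhibition of damage-induced ELG1 function.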
RORg inh: inhibitors of mouse ROR gamma transcriptional activity; P51450; Drosophila S2 Gal4-RORgamma UAS-luciferase reporter, 20 h; Potency, µM (titrated, usually from 53.6 µM), without a hit: top-dose activity change, negative = inhibition, most hits filed as inhibitors; 310,000 tested, 5.4% active; also: potency is read from the fitted curve at half-maximal effect; nearly all actives have a fitted effect of over 60% in size
Target sequence (P51450 whole entry, looked up, the tested form may be a part): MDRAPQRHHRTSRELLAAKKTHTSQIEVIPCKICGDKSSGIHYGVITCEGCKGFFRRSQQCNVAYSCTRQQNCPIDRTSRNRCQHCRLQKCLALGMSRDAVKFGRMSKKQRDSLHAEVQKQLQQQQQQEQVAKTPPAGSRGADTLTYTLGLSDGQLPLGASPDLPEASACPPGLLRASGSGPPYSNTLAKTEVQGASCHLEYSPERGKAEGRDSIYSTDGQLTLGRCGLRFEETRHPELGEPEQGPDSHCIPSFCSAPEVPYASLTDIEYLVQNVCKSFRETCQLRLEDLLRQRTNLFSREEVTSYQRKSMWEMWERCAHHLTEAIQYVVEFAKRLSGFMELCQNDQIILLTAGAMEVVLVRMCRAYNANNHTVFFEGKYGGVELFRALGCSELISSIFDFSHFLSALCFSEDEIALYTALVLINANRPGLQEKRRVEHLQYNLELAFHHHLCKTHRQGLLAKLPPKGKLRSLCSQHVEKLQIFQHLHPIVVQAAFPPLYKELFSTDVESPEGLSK
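Drosophila S2 cells stably expressing Gal4-DBD/mouse RORγ fusion under metallothionein promoter plus UAS-luciferase; compound 1 h, then 700 uM CuSO4 induction for 20 h at ambient temperature; inhibition read as reduced luminescence.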
Gal4-VP16 FLuc: inhibits Gal4-VP16 luciferase reporter, ROR gamma counter-screen | Drosophila S2 Gal4-VP16 UAS-luciferase, luminescence, 20 h | Potency, µM (top dose mostly 53.6 µM), inactives show at the highest dose activity, negative = inhibition, usual class: inhibitors | 310,000 tested, 3.5% active | AID 2546;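 also: Gal4-VP16 expression switched on by copper sulfate through the metallothionein promoter; potency is read from the fitted curve at half-maximal effect; nearly all actives have a fitted effect of over 50% in size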
Coupling enz: inhibits coupling enzyme system, counter-screen for aldolase hits; coupling enzyme system counterscreen, AmpLite Red fluorescence; activity change, negative = inhibition, % at 58.2 µM, hits read low; 290,000 tested, 0.67% active; in the data active = activity change below about -30%
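Fluorescence at 525 nm excitation and 598 nm emission measured inhibition of the coupled detection system without aldolase. Compounds (at 57.5 uM final) were preincubated 10 min at room temperature with coupling enzyme reagent before a 20 min substrate/AmpLite Red step.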
TSHR antag: human thyrotropin receptor antagonism; AID 504810; TSHR-expressing cells, TSH-stimulated cAMP HTRF, 2 h; active compounds read low; activity change, negative = inhibition, % at 11.5 µM; 330,000 tested, 0.2% active; P16473;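 active = activity change below a set negative limit, meaning inhibition stronger than a set level, cut at about -70% in these data; inconclusive = activity change between two set negative limits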
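TSHR-expressing cells were treated with compounds, then stimulated with TSH at EC80 (4nM final) for 2 hours at 37 deg C. Cellular cAMP was measured by HTRF competition between lysate cAMP and cAMP-d2 for a cryptate-labelled anti-cAMP antibody.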
An asterisk follows results filed as active; ? = inconclusive; · = no result shown; [ ] = remark or other dose. Unless noted, calls follow the shape of the dose curve; as a rule, active = well fitted curve in the direction sought with a large enough effect; inconclusive = small, poorly fitted or top-dose-only effect, or another doubt; inactive = no such curve, though single readings can be large; an effect the other way counts as inactive or inconclusive. % is scaled to controls: 0 for no effect and ±100 for the full control effect.

SMILES	ELG1 DNA repair	RORg inh	Gal4-VP16 FLuc	Coupling enz	TSHR antag
Cc1nn(-c2ccccc2)c(Cl)c1/C=N/Nc1nc2ccccc2[nH]1	?	?	?	0	-5
c1ccc(CNc2ncnc3scc(-c4cccs4)c23)nc1	8.2µM*	?	?	0	-45
CCOC(=O)CC(NC(=O)Cn1nnc(-c2ccccc2Cl)n1)c1ccc(OC)cc1 (stereo not drawn)	-11%	?	-10%[10 µM]	1	-1
COc1ccc(S(=O)(=O)N2CCCC2)cc1C(=O)O	-1%	1%	-9%	0	13
O=C(Oc1ccccc1)N1CCC2(CCCN(c3ncccn3)C2)CC1	·	?	8%	1	·
COc1ccc(OC)c(CCNC(=O)CS(=O)(=O)Cc2nc(-c3ccccc3Cl)oc2C)c1	21µM*	10%	4%	-1	9
COc1cccc(/C=N/NC(=O)c2[nH]c(C)c(C(=O)N/N=C/c3cccc(OC)c3)c2C)c1	21µM*	-4%	0%	10	-13
CCOc1cc(NC(=S)Nc2cccc(OC)c2)c(OCC)cc1NC(=O)c1ccc(C)cc1	-10%	7.9µM*	16µM*	-5	14
CC(C)Cn1c(/C=C/c2ccco2)nc2ccccc21	13%	11µM*	?	-2	-9
O=C(CCCN1C(=O)/C(=C/c2ccccc2)SC1=S)NCCCn1ccnc1	0%	5µM*	4.5µM*	·	0
CCCCNC(=S)Nc1ccc(-c2nc3ccc(C)cc3s2)cc1	?	3.2µM*	?	1	0
COc1cc(CNS(=O)(=O)c2ccc3c(c2)CC(C)N3C(C)=O)cc(OC)c1OC (stereo not drawn)	-4%	29%	22µM*	-2	6
O=C(Nc1ccc(-n2ccc(C(F)(F)F)n2)cc1)Nc1cccc(Cl)c1	?	?	18µM*	-1	-27
CSc1ccccc1NC(=O)CSc1nnc(Cc2ccccc2)o1	-10%	-13%	1%	0	-9
O=C(NCCc1ccccc1)c1ccccc1F	?	?	?	0	24
COc1ccccc1NC(=S)NC(=O)CC(C)C	8%	2.2µM*	13µM*	6	-5
COc1ccc(NS(=O)(=O)c2ccc(N3CCCC3)c(NC(=S)Nc3ccc(SC(F)F)cc3)c2)cc1	23µM*	35%	-3%	1	10
O=C(NCCC1=CCCCC1)C(=O)NCC1OCCCN1S(=O)(=O)c1ccc(F)cc1 (stereo not drawn)	-20%	21%	-9%	0	-22
NCCC[C@@H](CC(=O)N[C@@H]1CCCC[C@H]1C(=O)N[C@H](CC(=O)N[C@@H](CCC(=O)O)CC(=O)O)Cc1ccccc1)NC(=O)C[C@H](Cc1ccccc1)NC(=O)[C@@H]1CNCC[C@H]1N	·	1%	-1%	-1	·
Cc1cc(C)c2[nH]c(=O)c(CN(CC3CCCO3)C(=S)NCc3ccco3)cc2c1 (stereo not drawn)	-22%	-16%	-12%	0	6
CCOC(=O)N1CCc2c(sc(NC(=O)c3ccc(S(=O)(=O)N4CCCC4)cc3)c2C#N)C1	16µM*	?	?	1	1
COc1cc(OC)c2c(c1C(CCN1CCCC1)c1ccc(N(C)C)cc1)OC(=O)CC2c1ccc(N(C)C)cc1 (stereo not drawn)	·	15%	-10%	0	·
COc1cccc(C(=O)Cn2c(=N)n(C)c3ccccc32)c1	?	10µM*	?	0	-1
CCn1ccnc1CN1CCCC(C(=O)c2ccc3cc(OC)ccc3c2)C1 (stereo not drawn)	?	0.022µM*	1.6µM*	-5	0
Cc1ccccc1C(=O)N/N=C/c1ccccn1	?	10µM*	?	2	0
SMILES	ELG1 DNA repair	RORg inh	Gal4-VP16 FLuc	Coupling enz	TSHR antag
COC(=O)Cn1cnc(C(=O)Nc2ccc(C)c(C)c2)n1	?	·	·	·	-8
Cc1ccc(S(=O)(=O)N2CCN(C(=O)c3cc4c(C)nn(-c5ccccc5)c4s3)CC2)cc1	10µM*	?	4%	-1	5
C/C(=N\Nc1nnc(C)c(=O)[nH]1)C(=O)O	-1%	-40%	-6%	-51*	5
O=[N+]([O-])c1cccc(S(=O)(=O)NC2CC3CCC2C3)c1 (stereo not drawn)	-11%	0%	8%	13	4
CC(=O)N1CCN(S(=O)(=O)c2cccc(C(=O)NC3CC3)c2)CC1	?	·	·	·	4
CC1Oc2ccccc2N(CC(=O)NCCN2CCOCC2)C1=O (stereo not drawn)	-2%	-21%	0%	0	5
CC(C)c1ccc(NC(=O)Cn2nnc(C(=O)NCc3ccc4c(c3)OCO4)c2N)cc1	3%	-17%	-5%	1	-8
COc1ccccc1Nc1nc(-c2sc(NC(=O)c3ccc([N+](=O)[O-])cc3)nc2C)cs1	?	4µM*	-30%	0	-21
O=Cc1cn(-c2ccccc2)nc1-c1ccc(F)cc1	?	32%	-2%	5	1
Cc1c(C(=O)NCc2cccnc2)oc2ccc(S(=O)(=O)N3CC(C)CC(C)C3)cc12 (stereo not drawn)	-6%	22%	1%	0	-3
O=C(Nc1nnc(-c2ccc(Cl)cc2)o1)c1ccc(N2C(=O)CCC2=O)cc1	-3%	1.1µM*	2.8µM*	-2	-8
COc1ccc(NC(=O)CN(C)CC(=O)Nc2sc3c(c2C(N)=O)CCC3)cc1	21µM*	·	·	·	-5
COc1ccc(CCNC(=O)c2ccc(CNS(=O)(=O)c3cc(C)ccc3C)cc2)cc1OC	21µM*	36%	-7%	-1	-16
COc1ccc(OCCC(=O)OCC(=O)Nc2cccc(S(=O)(=O)N3CCCCC3)c2)cc1	5%	·	·	·	-18
NCCC[C@H](N)CC(=O)N[C@H]1CNC(=O)[C@@H]([C@@H]2C[C@H](O)N=C(N)N2)NC(=O)/C(=C/NC(N)=O)NC(=O)[C@@H](CO)NC(=O)[C@@H](CO)NC1=O	·	-10%[16.9 µM]	14%[17 µM]	0	·
COc1cccc(/C=N/n2c(COc3ccccc3)n[nH]c2=S)c1	-7%	7.1µM*	?	3	-10
Oc1cccc(C(Nc2nccs2)c2ccc3cccnc3c2O)c1 (stereo not drawn)	?	1.4µM*	3.5µM*	-1	-4
COCCNC(=S)N1CCN(c2nc3ccccc3s2)CC1	-3%	0%	13µM*	1	21
CCNC(=S)N/N=C(\C)c1ccc2c(c1)OCCO2	?	2.8µM*	7.1µM*	-1	-6
COc1ccccc1CCC(=O)Nc1nc2ccccc2[nH]1	?	?	?	1	-6
Cc1ccc(C(=O)CSC2=C(C#N)C(c3ccco3)C3=C(CC(C)(C)CC3=O)N2)cc1 (stereo not drawn)	?	0%	-5%	1	-14
O=C(CN1CCN(S(=O)(=O)c2ccc(F)cc2)CC1)Nc1cc(C(F)(F)F)ccc1Cl	26µM*	?	-22%	-3	-5
O=C1c2ccccc2NC(c2ccccc2)N1/N=C/c1ccccc1 (stereo not drawn)	?	10µM*	11µM*	·	11
